A selection: hits, their analogues and other compounds. The true share with any hit is near 6.3%.
Autofluor 339 = intrinsic fluorescence of library compounds, ex339/em460 – biochemical, MLSMR library, data from DPM-DC assay, artefact control, profiling panel. compound autofluorescence, ex339/em460 nm, NADH buffer; hits give high values; 1 = no-compound wells, NADH background. fluorescence fold increase at 10 µM. hit rate 5.5% among 65,000;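 active means at 10 µM, mean starting fluorescence two-fold or more over control wells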;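 further: signal is the first read of a kinetic run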
Spn DPM-DC inh = blocks S. pneumoniae diphosphomevalonate decarboxylase; purified DPM-DC, PK/LDH coupled NADH fluorescence; calls only at 10 µM; AID 556; hit rate 0.49% among 65,000;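 active means the 320 compounds with the highest percent inhibition in the single-dose primary screen, excluding strongly autofluorescent ones, cut at about 32% in these data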;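 further: kinetic rate of NADH fluorescence loss reporting ADP formed by the decarboxylase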
NADH coupling = blocks coupling enzymes of NAD/NADH assays | coupled PK/LDH NADH assays, four targets | IC50, µM (doses to about 10 µM) | hit rate 0.02% among 65,000;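 active means single-dose screening hits from any of four coupled enzyme assays that gave an IC50 when retested across doses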;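 further: the DPM-DC format reads NADH fluorescence rather than 340 nm absorbance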
PMK inhibit = inhibitors of Streptococcus pneumoniae phosphomevalonate kinase; purified PMK, PK/LDH-coupled NADH absorbance 340 nm; inhibition, % at 10 µM; hit rate 0.49% among 65,000; AID 539;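 active means top-ranked compounds by inhibition in the single 10 µM screen, taking a fixed number of the strongest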
Spn MK inh = inhibitors of Streptococcus pneumoniae mevalonate kinase; purified MK, PK/LDH-coupled NADH absorbance 340 nm; inhibition, % at 10 µM; hit rate 0.48% among 65,000; AID 555;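 active means ranked among the strongest by inhibition in the single 10 µM screen, a fixed top-ranked set picked for dose follow-up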
Abs 340nm = compound absorbs light at 340 nm; compound absorbance at 340 nm, fold over control; fold change at 10 µM; 65,000 tested, under 10 active;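 active means at 10 µM dose, initial 340 nm absorbance at least 2 fold that of control wells; inactive means change under 2 fold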;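 further: initial absorbance extrapolated from kinetic A340 decline of NADH oxidation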
Large screens that a line does not name were inactive.

O=C(c1ccco1)N1CCCC(c2nc(-c3ccc(S(=O)(=O)NCc4ccccc4)cc3)no2)C1 (stereo not drawn)	none
CCOC(=O)c1c(NC(=O)COC)sc2c1CCCC2	none
CCCn1nc(NC(=O)c2ccco2)c2cc3ccc(C)cc3nc21	Autofluor 339 3.9 (not shown: Spn DPM-DC inh)
C=CCNc1nc(N2CCCC2)nc2ccccc12	Autofluor 339 2.7, Spn DPM-DC inh active
Cc1cc(C)c2c(c1)-c1cc(C)nn1C(c1ccc3c(c1)OCO3)N2 (stereo not drawn)	Autofluor 339 2.7
COc1nc(-c2ccccc2)ccc1-c1noc(-c2ccccc2F)n1	Autofluor 339 3.9 (not shown: Spn DPM-DC inh)
Cc1cccc(N2C(=O)c3cccc4c(N(C)CCO)ccc(c34)C2=O)c1	Autofluor 339 2.1 (not shown: Spn DPM-DC inh)
CCCCc1cc2c(c(NC(C)=O)n1)c(=O)oc1ccccc12	none
COc1ccc(-c2[nH]c(-c3cccc(OC)c3)nc2SCC(=O)NCc2ccco2)cc1	none
CCCCOC(=O)Nc1cccc(C(C)=O)c1	none
COc1cccc(CN2CCCC(C(=O)N3CCCCC3)C2)c1OC (stereo not drawn)	none
Cc1ccc(-c2[nH]n3c(=O)c4c(nc3c2C)CCCC4)cc1	Autofluor 339 2.39
CC(=O)NCCn1c(SCc2ccccc2F)nc2ccccc2c1=O	none
COc1ccc2nc(N3CCC(O)CC3)c(C#N)cc2c1	Autofluor 339 2.9
CN1C(=O)N(c2ccccc2)C(Nc2nncs2)C1(C)C (stereo not drawn)	none
CCOC(=O)c1c(C)n(C)c2ccc(OC)c(NS(=O)(=O)c3ccc(Cl)s3)c12	PMK inhibit 78.0
O=c1oc2ccccc2c(N2CCCCC2)c1CN1CCCCC1	none
CCOC(=O)C1CCCN(S(=O)(=O)c2cccc3cccnc23)C1 (stereo not drawn)	none
N#Cc1nc(-c2ccco2)oc1N1CCOCC1	Autofluor 339 3.92 (not shown: Spn DPM-DC inh)
CCCc1cc(=O)oc2cc(OCC(=O)N(C)C)c(Cl)cc12	none
CCN(CC)C(=O)c1cc(-c2ccccc2OC)on1	none
Cc1cc2oc(=O)cc(COC(=O)c3cccc(N(C)C)c3)c2cc1C	Autofluor 339 2.1 (not shown: Spn DPM-DC inh)
O=C(Nc1scc(-c2ccc(F)cc2)c1C(=O)O)c1ccco1	none
CC(=O)c1ccc(Nc2ncnc3c2oc2ccccc23)cc1	none
Cc1ccccc1-n1c(SCc2c(C)noc2C)nnc1-c1c[nH]c2ccccc12	none
COc1ccc(-n2cnnc2SCC(=O)N(C)C2CCS(=O)(=O)C2)cc1 (stereo not drawn)	none
O=C(COc1ccc2c3c(c(=O)oc2c1)CCC3)c1ccc2c(c1)OCO2	none
COc1cc2[nH]c3c(=O)n(CCN4CCCCC4)cnc3c2cc1OC	Autofluor 339 3.63 (not shown: Spn DPM-DC inh)
CCCn1nnc(NC(=O)c2ccco2)n1	none
CCN1CCN(C(=O)c2cc3c(=O)n4ccccc4nc3n2Cc2ccccc2)CC1	Autofluor 339 3.9 (not shown: Spn DPM-DC inh)
CCCC(=O)Nc1ccccc1-c1nnc(SC)[nH]c1=O	none
COC(=O)c1ccc(COc2cccc(OC)c2)o1	none
COc1ccc(NC(=O)COc2ccccc2)c(OC)c1	none
CCCCC(=O)Nc1ccc2oc(-c3ccncc3)nc2c1	Autofluor 339 3.7 (not shown: Spn DPM-DC inh)
Cc1ccc2[nH]c(=O)c(-c3noc(C(C)C)n3)cc2c1	Autofluor 339 2.2 (not shown: Spn DPM-DC inh)
CCOc1ccc2[nH]c(=O)c(CN(CCO)C(=O)c3ccccc3F)cc2c1	Autofluor 339 3
Cc1nc2ccccc2cc1C(=O)NCc1ccco1	none
CC(C)COC(=O)NCC12C=CC(O1)C1C(=O)N(c3ccc(Cl)cc3)C(=O)C12 (stereo not drawn)	PMK inhibit 25.0
Cc1cc(C)n2cc(CSCc3ccco3)nc2n1	none
Cc1onc(-c2ccccc2)c1C(=O)Nc1nnc(-c2ccncc2)s1	Autofluor 339 3.8 (not shown: Spn DPM-DC inh)
CCN(CC)S(=O)(=O)c1ccc2c(c1)c(=O)c(C(=O)N1CCOCC1)cn2C	none
CCOC(=O)C(Cc1ccccc1)C(=O)Nc1nccs1 (stereo not drawn)	Spn DPM-DC inh active
O=C(CN1C(=O)c2cccc3cccc1c23)N1CCN(Cc2ccc3c(c2)OCO3)CC1	Autofluor 339 2
CC1(C)CC(NC(=O)c2coc(=O)c(Br)c2)CC(C)(C)N1	Autofluor 339 2.1
CCN1C(=O)c2ccccc2S(=O)(=O)c2ccc(C(=O)NCc3cccnc3)cc21	none
COc1ccc(NC(=O)c2oc3ccccc3c2C)c(OC)c1	none
CCN(CC)CCNC(=O)c1nn(-c2ccc(C)cc2)c(=O)c2c1c1ccccc1n2C	Autofluor 339 3.1
c1ccc(Cn2c(SCc3cn4cccnc4n3)nnc2-c2ccco2)cc1	Autofluor 339 2.2
CCc1c(C)nc(N)n2c(SCC(=O)N3CCN(c4ccccc4OC)CC3)nnc12	none
Nc1ncnc2oc(-c3ccco3)c(-c3ccco3)c12	Autofluor 339 2.4 (not shown: Spn DPM-DC inh)
CCCCc1ccc(NC(=O)COCC)cc1	none
COc1cccc2[nH]c3c(N4CCC(C)CC4)ncnc3c12	Autofluor 339 3.7 (not shown: Spn DPM-DC inh)
CCCCn1c(SCC(=O)Nc2cc(NC(=O)c3ccco3)ccc2C)nc2ccccc2c1=O	none
O=C(c1ccccc1F)N(Cc1ccc(F)cc1)C1CCS(=O)(=O)C1 (stereo not drawn)	none
COc1ccc(-c2cn3cccnc3n2)cc1NC(=O)CC(C)C	Autofluor 339 5.2 (not shown: Spn DPM-DC inh)
Cc1ccc2[nH]c(=O)c(CN(Cc3cccs3)Cc3nnnn3Cc3ccccc3)cc2c1	none
O=C(O)CS(=O)(=O)CC(=O)O	none
COc1cccc2sc(Nc3nnc(-c4ccccc4Cl)o3)nc12	none
O=c1c2cc(N3CCOCC3)ccc2[nH]c(=S)n1CCCN1CCCCC1	Autofluor 339 2.1
CCc1cc2c(CN3CCN(CCO)CC3)cc(=O)oc2cc1O	Autofluor 339 2.9 (not shown: Spn DPM-DC inh)
COc1ccc(S(=O)(=O)N2CCN(C(=O)COc3ccc4c(C)cc(=O)oc4c3)CC2)cc1	Autofluor 339 2.6
N#CC(C(=O)c1ccco1)c1ccccn1 (stereo not drawn)	none
COc1cc(-c2nc(S(=O)(=O)c3ccc(C)cc3)c(N(C)C)o2)cc(OC)c1OC	none
CCC(=O)Nc1cccc(NC(=O)CSc2nnnn2Cc2ccccc2)c1	Spn DPM-DC inh active
COc1ccc(N2CCN(C(=O)CCNS(=O)(=O)c3ccc4c(c3)CCC(=O)N4)CC2)cc1	Autofluor 339 2.1
O=C(O)CSc1cccc2cccnc12	Autofluor 339 2.2 (not shown: Spn DPM-DC inh)
O=C(O)c1cc(-c2ccco2)nc2ccccc12	Autofluor 339 3.7 (not shown: Spn DPM-DC inh)
CC(Sc1ccc2nnc(-c3ccc(F)cc3)n2n1)C(=O)O (stereo not drawn)	none

Screens (PubChem)
